Drawing on PubChem BioAssay AID2551 (National Center for Advancing Translational Sciences (NCATS), 2010), this text covers Potency for 34 compounds.

Hit rate of the full screen: of about 310,000 compounds, about 17,000 (5.5%) were called active. Entries that show only a call come without a potency. Another 11% or so got no clear call; they are omitted. Calls follow the shape of the dose curve; as a rule, active = well fitted inhibition curve with a large enough effect; inconclusive = small, poorly fitted or top-dose-only effect, or effect the other way; inactive = no such curve, though single readings can be large or run the other way. Many of the other results were omitted from the sample, so actives are more common in it than they were.
Potency is read from the fitted curve at half-maximal effect.

Sequence of Nuclear receptor ROR-gamma (Mus musculus) (P51450 whole entry, looked up, the tested form may be a part): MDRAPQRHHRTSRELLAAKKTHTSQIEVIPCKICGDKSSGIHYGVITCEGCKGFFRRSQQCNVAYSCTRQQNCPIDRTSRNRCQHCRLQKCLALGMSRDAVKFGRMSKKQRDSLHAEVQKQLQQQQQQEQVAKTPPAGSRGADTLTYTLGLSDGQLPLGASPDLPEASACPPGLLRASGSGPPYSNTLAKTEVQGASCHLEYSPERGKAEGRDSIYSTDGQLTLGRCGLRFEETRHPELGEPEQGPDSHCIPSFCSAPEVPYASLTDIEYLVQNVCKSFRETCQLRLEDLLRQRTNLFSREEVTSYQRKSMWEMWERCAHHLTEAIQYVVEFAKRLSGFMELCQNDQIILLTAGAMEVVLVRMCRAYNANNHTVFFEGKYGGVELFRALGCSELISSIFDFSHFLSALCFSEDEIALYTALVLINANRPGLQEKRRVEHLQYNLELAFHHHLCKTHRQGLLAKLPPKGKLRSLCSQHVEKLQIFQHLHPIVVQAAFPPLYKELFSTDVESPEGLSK

This test concerns the target Nuclear receptor ROR-gamma (Mus musculus) (UniProt P51450). In words: qHTS for inhibitors of ROR gamma transcriptional activity. Also: nearly all actives have a fitted effect of over 60% in size. Particulars: Drosophila S2 Gal4-RORgamma UAS-luciferase reporter, 20 h; series mostly up to 53.6 µM. The method, boiled down: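 A Gal4/UAS one-hybrid system in insect cells: metallothionein-promoter Gal4–ROR gamma fusion plus Photinus luciferase reporter. Copper sulfate 700 uM final, 20 hr ambient incubation, luminescent detection after 10 min with reagent.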
Take `Cc1cc(F)ccc1N1CCC(N2CCN(C)C(CCO)C2)CC1` (centres undefined): the Potency entry was “inactive”.

With `C/C(=N\NC(=O)c1nc(C)cc(C)n1)c1ccccc1`, the Potency entry is “inactive”.

For the compound `CCCCCCCCn1c2c(c(=N)c3c1CCC3)CCCC2`, the Potency is 0.708 µM (active).

`COc1ccc(CC(=O)N/N=C(\C)c2ccccn2)cc1`: the Potency is 7.08 µM (active).

As to `COc1ccccc1N=Cc1c(O)c2ccccc2oc1=O`, the Potency entry was “inactive”.

Turning to `O=S(=O)(/N=C(/Nc1ccccn1)c1ccccc1)c1ccc(Cl)cc1`, the Potency entry is “inactive”.

In the case of `C=CCNC(=S)N1CCc2[nH]c3ccccc3c2C1`, the Potency result was “inactive”.

On to `CCOC(=O)/C(=N\Nc1ccccc1[N+](=O)[O-])c1csc(Nc2ccccc2)n1`, for which the Potency is 11.2 µM (active).

Turning to `CCOC(=O)N1CCN(C(=O)C2CCN(c3ncnc4c3sc3cccc(F)c34)CC2)CC1`, the Potency entry was “inactive”.

In the case of `S=c1[nH]nc(-c2ccc(Cl)cc2)n1CC1CCCO1` (centres undefined), the Potency is 11.2 µM (active).

Take `COc1ccc(C(=O)NC2=NCCS2)c(OC)c1`: the Potency is 11.2 µM (active).

Take `Cn1c(=O)n(C)c2cc(C(=O)Nc3ccc(Br)cc3)ccc21`: the Potency entry is “inactive”.

Turning to `COc1ccc(N2C(=O)C(Cc3ccccc3)NC2=S)cc1` (centres undefined), the Potency entry was “inactive”.

`O=C(O)C1CC=CCC1C(=O)Nc1ccccc1C(=O)N1CCN(c2ccccc2)CC1` (centres undefined): the Potency entry is “inactive”.

As to `Cc1ccc(OCC(=O)NCCCNC(=O)c2cccnc2)cc1C`, the Potency entry was “inactive”.

As for `O=C(/C=C/NNC(=O)c1cccc(Br)c1)c1ccccc1`, the Potency result is “inactive”.

`CN(c1ccc2nc3ccccc3c(=O)n2n1)C1CCCCC1`: the Potency was 0.398 µM (active).

Consider `CCOC(=O)C1CCCN(CCSc2ccc(C)cc2)C1` (centres undefined), for which the Potency entry was “inactive”.

With `COc1c(C)cccc1C(=O)Nc1cc(Cl)ccc1N1CCOCC1`, the Potency entry was “inactive”.

As for `CCOc1ccc(OCCSc2nc3ccccc3n2CC(=O)O)cc1`, the Potency entry is “inactive”.

Take `COc1cc2c(cc1OC)CN(C(=O)c1cc(S(=O)(=O)N3CCCCC3)ccc1Cl)CC2`: the Potency entry was “inactive”.

Turning to `Cc1ccc(NC(=O)Nc2ccccc2)c(Br)c1`, the Potency entry was “inactive”.

Consider `COc1cccc(NC(=O)N2CCCC2C(=O)NC2CCCCC2)c1` (centres undefined), for which the Potency result was “inactive”.

With `CCCc1[nH]nc2c1C(c1ccc(OC(=O)c3ccco3)cc1)C(C#N)=C(N)O2` (centres undefined), the Potency result is “inactive”.

For `COc1ccc2[nH]c3nc(SCC(=O)NC4CC4)nnc3c2c1`, the Potency result is “inactive”.

Turning to `Cc1csc(NC(=S)Nc2cccc(Cl)c2)n1`, the Potency is 0.708 µM (active).

Consider `Cc1ccc(Cn2c(C)c3cnn(CC(=O)NCc4ccccn4)c(=O)c3c2C)cc1`, for which the Potency entry is “inactive”.

For `N#Cc1c(-c2ccccc2)cc(-c2ccccc2)nc1SCC(=O)O`, the Potency result was “inactive”.

Regarding `CC(NC(=S)Nc1ccc(S(N)(=O)=O)cc1)c1ccc2c(c1)OCO2` (centres undefined), the Potency result was “inactive”.

In the case of `COc1ccccc1CNS(=O)(=O)c1c(C)[nH]c(C)c1C(=O)N1CCCCC1`, the Potency result is “inactive”.

Turning to `Cc1c(C(=O)N2CCCC2)c(S(=O)(=O)NCC(C)c2ccccc2)c(C)n1C` (centres undefined), the Potency result is “inactive”.

Turning to `COc1ccc(-c2noc(CCCC(=O)NC3CCCC3)n2)cc1OC`, the Potency entry was “inactive”.

Take `Cc1cc(/C=N/NC(=O)CC2(C)OCCO2)c(C)n1-c1ccc(Cl)c(Cl)c1`: the Potency is 17.8 µM (active).

Regarding `O=C(Nc1cccc(Cl)c1)Nc1nnc(-c2ccccc2)o1`, the Potency entry was “inactive”.
